This note sets out measurements from PubChem BioAssay (NCI).

Compounds without any hit were thinned out: in the full panel of roughly 83,000, 20% have a hit.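 Each cell line was grown in a 96-well plate and treated with one concentration of compound for 48 hours. Values below 10 were considered active.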 Unmarked numbers belong to inactive results. The source made the active and inactive calls.

The test system of this test is OVCAR-4 ovarian. Kind of test: NCI-60 one-dose screen, 48 h (100 = growth as untreated, 0 = no growth, -100 = all killed). Particulars: 10 µM unless noted. The protocol: Growth inhibition of the OVCAR-4 human tumor cell line is measured as a screen for anti-cancer activity. Cells are grown in 96 well plates and exposed to the test compound for 48 hours. Compounds are tested at a single concentration, which is 10^-5 M for most compounds. The reported endpoint is percent growth (GI% or GIPRCNT), where numbers from 0 - 100% represent growth inhibition, and numbers from -100% - 0 represent cell death. For example, a value of 40 represents 60% growth inhibition. A value of 0 means no net growth occurred over the course of the experiment. A value of -40 indicates 40% of cells at the beginning of the experiment died by the end of the experiment. A value of -100 means all cells are dead at the end of the experiment.
NCI-60 Human Tumor Cell Lines Screen was performed using the standard one-dose NCI protocol, which is described in more detail at https://dtp.cancer.gov/discovery_development/nci-60/default.htm.
Compounds with GIPRCNT values below 10 were considered active. Activity score was based on GIPRCNT using the following formula: […]
Score is 0 for GIPRCNT values of 100 or above, 50 for GIPRCNT values of 0, and 100 for GIPRCNT values of -100.
Regarding `O=S1(=O)CCN(Cc2ccccc2)CC1`, the growth was 107%.

In the case of `O=c1c2cc(F)ccc2sc2c(NCCCNCCO)nc3ccc(Cl)cc3c12`, the growth was 61%.

As to `Cc1nc2ccccc2c(/C=C/c2ccccc2)c1C(=O)/C=C/c1ccc(Cl)cc1`, the growth is 26.5%.

Consider `O=Cc1cc2ccccc2nc1Nc1nccs1`, for which the growth is 75.8%.

For the compound `COc1cc(C2CC(c3ccc(Nc4nc(NCCO)nc(N5CCOCC5)n4)cc3)=NN2c2cc(Cl)cc(Cl)c2)cc(OC)c1OC` (stereo not given), the growth was 57.2%.

Take `COc1ccc(Cn2c(Br)c3c(c2-c2cc(OC)c(OC)c(OC)c2)CCc2sc(NC(=O)c4ccc(OC)cc4)nc2-3)cc1`: the growth was 93.3%.

For `O=C(Nc1ccc(N2CCNCC2)cn1)c1[nH]ncc1Nc1ncnc2sc3c(c12)CCC3`, the growth was -53.6% (active).

As to `CC(C)c1ccc(S(=O)(=O)NC(=O)NC2CCCC2)cc1`, the growth is 97.2%.

For the compound `O=c1oc2ccc(F)cc2c(=O)n1-c1ccc(F)cc1F`, the growth is 11.9%.

`O=c1oc2ccc(I)cc2c(=O)n1-c1ccc(F)cc1F`: the growth was 12.7%.

With `O=c1oc2ccc(Br)cc2c(=O)n1-c1ccc(Cl)cc1F`, the growth is 15.1%.

`O=C(Nc1ccc(Cl)cc1F)c1cc(I)ccc1O`: the growth is 23.1%.

For the compound `O=C(NC1CCN(Cc2ccccc2)CC1)c1cc2nc(-c3ccc(Cl)s3)cc(C(F)(F)F)n2n1`, the growth was 66.4%.

For the compound `COc1ccc(CCN2C(=O)CCSC2=S)cc1OC`, the growth is 90.5%.

As for `COc1ccc(C2=C(c3cccc(OC)c3)C(=O)c3ccc(C)nc3C2=O)cc1`, the growth is -95.8% (active).

On to `COc1ccc(Br)c(/C=C2\SC(=Nc3ccc(O)cc3)NC2=O)c1`, for which the growth is 83%.

Consider `COc1cc2nc(NC3CCC3)nc(NC3CCN(C(C)C)CC3)c2cc1OC`, for which the growth was 62.5%.

On to `CCOC(=O)C(CC(=O)O)=C(C(=O)OCC)C(=O)OCC`, for which the growth was 90.2%.

As to `CN1C(=O)N(C)C2C1NN=c1s/c(=C\c3c[nH]c4ccccc34)c(=O)n12` (stereo not given), the growth was 103%.

As to `O=C(CSc1nc2ccccc2c(=O)n1-c1ccccc1)Nc1ccc(C(=O)/C=C/c2ccc(Cl)cc2)cc1`, the growth was 105%.

In the case of `COC(=O)[C@H]1CCCN1C(=O)[C@H]1CCCN1C(=O)[C@H](Cc1c[nH]c2ccccc12)NC(=S)Nc1cc(C(F)(F)F)cc(C(F)(F)F)c1`, the growth is 62%.

`COc1cc(C2C3=C(COC3=O)N(CCO)c3cc4c(cc32)CCC4)cc(OC)c1O` (stereo not given): the growth was 38.2%.

As to `Cc1cc2c(c(C)c1Cl)C(=O)/C(=C/c1cccc([N+](=O)[O-])c1)O2`, the growth was 86.5%.

On to `COc1ccccc1N1C(=N)S/C(=C\c2ccc(OCc3ccccc3F)cc2)C1=O`, for which the growth is 87%.

`COc1ccc(-c2nnc(COc3ccc(C(=O)/C=C/c4ccco4)cc3)o2)cc1`: the growth is 67.9%.

`O=C1c2cc(Cl)ccc2Oc2cc([N+](=O)[O-])ccc2N1c1ccc(F)cc1F`: the growth was 79.4%.

As to `CC(=O)n1cc(-c2c[nH]c3ccccc23)c(-c2ccc(Cl)cc2)n1`, the growth is 62%.

As for `COc1cc(NC(=O)CCSc2nc3ccccc3c(=O)n2Cc2ccccc2)cc(OC)c1OC`, the growth is 63.4%.

Consider `O=C(Nc1ccc(I)cc1F)c1cc(Br)ccc1O`, for which the growth is 12.4%.

As to `COC(=O)/C(CCC=C(C)C)=C1\[C@@H](OC(C)=O)C[C@@]2(C)[C@H]1C[C@@H](O)[C@H]1[C@@]3(C)CC[C@H](NC(=O)c4cnccn4)[C@@H](C)[C@@H]3CC[C@@]12C`, the growth is 98.4%.

On to `COc1ccc(/C=C2\SC(=Nc3ccccc3)NC2=O)cc1`, for which the growth was -49.4% (active).

Take `COc1cc(/C=C2\CCC/C(=C\c3cc(CN4CCOCC4)c(O)c(OC)c3)C2=O)cc(CN2CCOCC2)c1O`: the growth was 36.1%.

Consider `CCOC(=O)c1ccc(N=Cc2sc(=O)[nH]c2O)cc1`, for which the growth was 100%.

Turning to `O=c1oc2ccc(I)cc2c(=O)n1-c1ccc(I)cc1F`, the growth is 16.7%.

In the case of `CN1CCN(Cc2ccc(NC(=O)c3[nH]ncc3Nc3cc(OC4CCCC4)ncn3)cc2)CC1`, the growth is 59.2%.

As for `Oc1[nH]c2ccccc2c1N=Nc1nnc2n1N=C(c1ccccc1)CS2`, the growth was 59.6%.

Regarding `CCOc1cccc(/C=N\Nc2nc(=O)cc(C(=O)OC)s2)c1O`, the growth was 49.3%.

Take `Brc1ccc(Oc2ccc(Nc3ncnc4onc(-c5ccccc5)c34)cc2)cc1`: the growth was 88.2%.

Take `CNC(=O)c1cc(Oc2ccc(CC(=O)Nc3cc(C(C)(C)C)cn3C)cc2)ccn1`: the growth was 48.9%.

In the case of `COc1ccc2oc(=O)cc(Cn3cc(Cn4cnc5c4c(=O)n(C)c(=O)n5C)nn3)c2c1`, the growth was 103%.
